CHO-K1 Ca PAM – nonselective calcium activators in parental CHO-K1 cells, primary screen, counter-screen for M1 PAM project, cell-based, Fluo-8 calcium fluorescence, full deck, 1536-well | ATP EC20; 0% at ATP EC20, 100% at ATP max | activation, % at 3 µM | 0.02% of 360,000 active;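 active = activation above the run cutoff, the mean activation of all test compounds plus 3 SD, cut at about 40% in these data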;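 also: peak over basal fluorescence ratio in a 140 s read after ATP addition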
CHRM1 agonist – human M1 muscarinic receptor agonists, primary screen, Fluo-8 calcium fluorescence, CHO-K1 cells, HTS; Muscarinic acetylcholine receptor M1 (Homo sapiens), P11229; CHO-K1 hM1, agonist mode; 0% DMSO, 100% acetylcholine EC100; activation, % at 3 µM; 0.33% of 360,000 active; AID 588814, 2011;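 active = activation above the run's mean compound activation plus 3 SD, cut at about 16% in these data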;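 also: peak over basal fluorescence ratio within a 140 s kinetic read after compound addition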
Target sequence (P11229 whole entry, looked up): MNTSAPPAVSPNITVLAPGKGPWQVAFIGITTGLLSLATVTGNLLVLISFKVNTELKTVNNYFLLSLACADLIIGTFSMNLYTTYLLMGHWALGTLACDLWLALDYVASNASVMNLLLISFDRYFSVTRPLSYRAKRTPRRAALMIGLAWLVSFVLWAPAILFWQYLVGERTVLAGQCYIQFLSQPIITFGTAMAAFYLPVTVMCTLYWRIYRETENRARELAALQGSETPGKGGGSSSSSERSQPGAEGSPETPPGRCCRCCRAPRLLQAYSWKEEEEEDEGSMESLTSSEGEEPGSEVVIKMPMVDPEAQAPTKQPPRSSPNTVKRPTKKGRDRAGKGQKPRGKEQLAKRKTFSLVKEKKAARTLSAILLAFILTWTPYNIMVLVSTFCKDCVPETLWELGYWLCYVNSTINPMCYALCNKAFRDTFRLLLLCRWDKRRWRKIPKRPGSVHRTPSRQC
M1 ag parental – counter-screen for M1 agonists: effect in parental CHO-K1 cells; Fluo-8 calcium fluorescence; scaled to maximal ATP response, vehicle zero; 0.48% of 360,000 active; AID 602248, 2012; activation, % at 3 µM; in the data active = activation above about 15%;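 also: untransfected CHO-K1 host cells lacking M1 receptor as counterscreen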
CHO-K1 Ca antag – M1 antagonist counterscreen hit in parental CHO-K1 cells; ATP-induced calcium, Fluo-8 fluorescence; inhibition, % at 3 µM; 0.6% of 360,000 active; AID 602250;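 active = inhibition above a per-plate cutoff, the plate's mean sample inhibition plus 3 SD, cut at about 24% in these data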;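 also: 0% = DMSO plus EC80 ATP and 100% = DMSO alone without ATP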
M1 antag – human M1 muscarinic receptor antagonists, primary screen, CHO-K1 cells, Fluo-8 calcium fluorescence, 1536-well; Muscarinic acetylcholine receptor M1 (Homo sapiens), P11229; CHO-K1 hM1, ACh EC80 antagonist; inhibition, % at 3 µM; 1.3% of 360,000 active;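 active = percent inhibition above its own plate's cutoff, namely the mean of that plate's compound wells plus 3 SD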;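 also: peak over basal fluorescence ratio during 140 s after agonist addition; 0% = ACh EC80 plus DMSO and 100% = DMSO alone without agonist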
CHRM1 PAM – human M1 muscarinic receptor positive allosteric modulators, primary screen, CHO-K1 cells, Fluo-8 calcium fluorescence, 1536-well | CHO-K1 hM1, ACh EC20; 0% = ACh EC20, 100% = maximal ACh | Muscarinic acetylcholine receptor M1 (Homo sapiens), P11229 | activation, % at 3 µM | 0.088% of 360,000 active; in the data active = activation above about 19%, passing the limit was not always enough
Numbers without * were called inactive; ! = not confirmed by another sample. An excerpt weighted towards active compounds, which were near 2.4% of everything screened.

SMILES | CHO-K1 Ca PAM | CHRM1 agonist | M1 ag parental | CHO-K1 Ca antag | M1 antag | CHRM1 PAM
Cc1ccc(C)c(NC(=S)N2C3CCCC2CC(NC(=O)C2CC2)C3)c1 (stereo unspecified) | -5.8 | -12.1 | -0.2 | 7.6 | 37.5* | -17.6
CCCCCOc1ccc2oc(=O)c3c(c2c1)CCCN3C(=O)CN1CCCC(C(=O)OCC)C1 (stereo unspecified) | 5.0 | -3.7 | 0.1 | 6.8 | 34.7* | -19.0
Cn1c(SCc2cccc([N+](=O)[O-])c2)nc2ccccc2c1=O | -9.5 | -0.4 | 1.7 | -2.8 | 35.9* | -12.7
Fc1ccc(-c2nc3ccccn3c2NCc2ccc3c(c2)OCO3)cc1 | -8.2 | -9.7 | 3.6 | 25.7* | 10.9 | -6.6
CCN(CC)CC(=O)NN=C(c1ccccc1)c1ccccc1 | 4.3 | -5.9 | -0.1 | -2.8 | 27.3* | -18.6
Cc1cc(NS(=O)(=O)c2ccc(NC(=O)c3c(F)c(F)c(F)c(F)c3F)cc2)nc(C)n1 | 11.0 | -2.0 | 0.7 | -3.8 | -12.4 | 7.9
O=c1[nH]c2cc(Cl)c(Cl)cc2o1 | 4.6 | 4.7 | 3.6 | -4.7 | -14.9 | 7.0
CCOC(=O)CNC(=O)CSc1nnc(NC(=O)c2ccc(S(=O)(=O)N3CCOCC3)cc2)s1 | 2.8 | -1.2 | 0.6 | 1.9 | -2.6 | 0.8
CC1CC(C)CN(CCCNC(=O)C2CCCN(S(=O)(=O)N3CC(C)CC(C)C3)C2)C1 (stereo unspecified) | -17.8 | -13.8 | -1.1 | 2.7 | 3.5 | -4.2
Cc1ccc(S(=O)(=O)Nc2c3ccccc3nc(=O)n2-c2ccccc2)cc1 | -7.1 | 2.9 | 1.2 | 26.0* | -9.0 | -4.3
CS(=O)(=O)N1CCCC(c2nc(-c3ccc(S(=O)(=O)NCc4ccccc4)cc3)no2)C1 (stereo unspecified) | -13.7 | 3.3 | 14.8 | 33.5* | 35.8* | -18.2
Cc1c(C(=O)NCc2ccc(F)cc2)sc(=O)n1Cc1ccccc1F | 14.9 | -7.2 | 3.2 | -3.3 | -2.5 | -10.7
COc1ccc(NC(=O)c2cccc(N3C(=O)C4C5CCC(C5)C4C3=O)c2)cc1 (stereo unspecified) | -9.4 | 0.7 | 8.9 | 0.4 | 23.3 | -11.6
CN(C)CCCN(C(=O)c1cccs1)c1nc(-c2ccccc2)cs1 | 11.5 | 19.1* | 1.8 | -11.4 | 40.7* | -12.5
CCc1ccc(C(=O)NNC(=O)c2cccc(S(=O)(=O)N3CCN(C)CC3)c2)cc1 | -20.0 | -2.4 | -0.4 | 9.7 | 19.8 | -4.2
CC(=O)c1ccc(NC(=S)N(CCCN(C)C)Cc2ccccc2)cc1 | 4.6 | -4.2 | 10.8 | 2.5 | 43.9* | -21.1
O=C(NCc1ccccc1Cl)c1ccc2nc([C@@H]3O[C@H](CO)[C@@H](O)[C@H]3O)[nH]c2c1 | -9.0 | -1.1 | 0.7 | 1.6 | 12.5 | 0.6
O=C(c1cc2cc(F)ccc2[nH]1)N(Cc1cccnc1)CC1CCCN(C2CCCCC2)C1 (stereo unspecified) | 0.5 | -5.8 | 0.0 | -5.3 | 35.0* | -21.0
COc1cc(C(=O)NCc2cc3ccccc3n2C)cc(OC)c1OC | -11.3 | -2.5 | 16.4* | 15.9 | -3.1 | -0.9
COc1cccc(/C=C/C(=O)OCC(=O)NC2CCCCCC2)c1 | 9.2 | -4.7 | 0.6 | -8.5 | -14.9 | 9.6
CCOC(=O)C1CCN(S(=O)(=O)c2cn(C)c(C)n2)CC1 | 3.8 | -3.6 | 1.0 | -1.9 | -9.0 | 7.1
c1ccc(-c2nn3c(C4CCCCC4)nnc3s2)cc1 | -6.6 | 1.3 | -0.5 | 25.5* | -2.2 | 3.3
C[N+]1(CC(=O)OC2CCCCCCCCCCC2)CCCC1 | 13.4 | -15.3 | 2.1 | 0.9 | 68.6* | -38.5
N#C/C(=C(/O)CN1CCCC1)c1nc(-c2ccccc2)cs1 | -2.7 | -4.0 | 0.2 | -6.0 | -6.0 | 6.6
Cc1ccc(NC(=O)CSc2ncn[nH]2)cc1 | 6.6 | -6.7 | 18.7* | 10.7 | 2.9 | -5.4
SMILES | CHO-K1 Ca PAM | CHRM1 agonist | M1 ag parental | CHO-K1 Ca antag | M1 antag | CHRM1 PAM
CCOC(=O)C1CCCN(C(=O)c2cc(Cl)ccc2Cl)C1 (stereo unspecified) | 11.5 | 18.7* | 2.0 | -32.7 | -4.6 | 1.7
Nc1nonc1-n1nnc(C(=O)N/N=C/c2cccnc2)c1CSc1ccc(Cl)cc1 | 14.2 | 3.4 | 15.7* | -3.6 | 29.0 | -15.9
O=C(NNC(=O)C1COc2ccccc2O1)c1ccccc1O (stereo unspecified) | 0.5 | -0.4 | 0.9 | -0.8 | -9.7 | 9.8
CCN(CC)CC#CC(O)(c1ccccc1)c1ccccc1 | 17.5 | -15.7 | 3.7 | -22.7 | 99.4* | -37.8
Cc1ccccc1CN(C)CCc1ccccn1 | 0.7 | -2.0 | -0.1 | -8.9 | -4.5 | 7.7
COC(=O)C1=C(C)NC(C)=C([N+](=O)[O-])C1c1ccccc1C(F)(F)F (stereo unspecified) | 7.9 | -3.4 | 0.1 | 34.8*! | -17.0 | -3.1
COCCSc1ccccc1C(=O)Nc1ccc(Cl)cn1 | 20.8 | -6.4 | 0.7 | -8.8 | -11.1 | 11.8
Cc1coc2cc3oc(=O)c(CCC(=O)NCCN4CCOCC4)c(C)c3cc12 | 14.0 | -5.3 | 8.3 | 1.4 | -10.8 | 5.3
CC(=O)Oc1c(/C=C(\C#N)C(N)=O)[nH]c2ccccc12 | 9.4 | 8.0 | 8.5 | 27.4* | 7.7 | -1.0
O=c1[nH]c2cc(Cl)cc([N+](=O)[O-])c2c2ccc(Cl)cc12 | 16.9 | -3.9 | 1.4 | -10.6 | -4.5 | 2.0
CCC1=NN(C(=O)c2ccc(Cl)cc2)C(O)(c2ccc(C)cc2)C1 (stereo unspecified) | 3.5 | -2.0 | 0.3 | -1.9 | -7.0 | 9.2
OC(CN1CCCCC1)c1ccc2c3c(cccc13)CC2 (stereo unspecified) | -6.4 | -6.9 | -0.1 | -10.8 | 11.7 | -7.9
CCCCCCSc1ccc([C@H]2N[C@@](C)(C(=O)OC)[C@H]3C(=O)N(C)C(=O)[C@@H]23)cc1 | -16.4 | -4.8 | 2.2 | 6.4 | 36.4* | -18.0

Screens as filed in PubChem BioAssay.
